Compound activity: PubChem BioAssay, several laboratories
B2AR ag: beta2AR agonists driving receptor internalization, primary screen, cell-based, FAP fluorogen, flow cytometry | Am2.2-beta2AR cells | response, % (no concentration beside the values) | hit rate 0.43% among 340,000 | AID 504454, 2011;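 active means response above a set limit, near 3 SD of response in nonfluorescent compounds, cut at about 42% in these data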
Target sequence (P07550 whole entry, looked up): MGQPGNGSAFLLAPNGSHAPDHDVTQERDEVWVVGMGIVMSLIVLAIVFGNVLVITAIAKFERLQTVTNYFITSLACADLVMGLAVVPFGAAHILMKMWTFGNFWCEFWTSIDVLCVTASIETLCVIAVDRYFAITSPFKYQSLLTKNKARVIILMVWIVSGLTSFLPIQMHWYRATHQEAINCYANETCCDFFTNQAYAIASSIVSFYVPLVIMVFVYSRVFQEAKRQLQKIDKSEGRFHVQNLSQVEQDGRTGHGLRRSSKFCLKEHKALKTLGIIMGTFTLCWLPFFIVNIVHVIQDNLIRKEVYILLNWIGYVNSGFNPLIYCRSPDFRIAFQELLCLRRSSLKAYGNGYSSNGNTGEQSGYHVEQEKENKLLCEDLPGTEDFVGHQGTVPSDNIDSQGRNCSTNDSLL
tim10-1 inh: growth inhibitors of tim10-1 mutant yeast, primary screen, luminescence, uHTS | S. cerevisiae tim10-1 ts strain growth, BacTiter-Glo, 24 h | inhibition, % at 20 µM | hit rate 2.2% among 330,000 | AID 463190, 2010;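 active means inhibition of at least 40%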;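 further: mutant grown at 25 °C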
TIM10 inh: growth inhibitors of isogenic TIM10 control yeast, primary screen, counter-screen for tim10-1 yeast inhibitor project, luminescence, uHTS; S. cerevisiae TIM10 strain growth, BacTiter-Glo luminescence, 24 h; inhibition, % at 10 µM; hit rate 1.4% among 330,000;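 active means inhibition of 40% or more at the single tested concentration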;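 further: wild-type TIM10 isogenic control strain grown at permissive 25 °C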
tim23-1 inh: growth inhibitors of tim23-1 mutant yeast, primary screen, luminescence, uHTS; S. cerevisiae tim23-1 growth, BacTiter-Glo luminescence, 24 h; inhibition, % at 20 µM; hit rate 1.3% among 330,000; AID 463212, 2010;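 active means growth inhibition of the mutant yeast at or above 50%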;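 further: temperature-sensitive mutant grown at 25 °C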
PfHsp90 yeast 2: growth inhibition of PfHsp90-expressing yeast, primary screen, antimalarial PfHsp90 inhibitor project, S. cerevisiae, BacTiter-Glo luminescence, single point, set 2; BacTiter-Glo ATP, 48 h; yeast lacking PDR1 and PDR3 efflux regulators; inhibition, % at 9.4 µM; hit rate 0.32% among 310,000;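 active means every replicate shows inhibition above about 80%, whatever the replicate mean, limit read from the data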
tim10-1 conf: growth inhibitors of tim10-1 mutant yeast, confirmation, single concentration, luminescence, S. cerevisiae; shares compounds with tim10-1 inh; S. cerevisiae tim10-1 ts strain growth, BacTiter-Glo, 24 h; inhibition, % at 20 µM; hit rate 56% among 7,400; AID 463213, 2010;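 active means inhibition of yeast growth at or above a set limit in either of two repeat tests at 20 µM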;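 further: tim10-1 mutant grown at permissive 25 °C to find synthetic lethal compounds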
Hits are given with their value; n = inactive; x = not tested or not shown. Rows were chosen to be rich in hits. Some 3.8% of all compounds tested hit in one or more screens of this group.

SMILES	B2AR ag	tim10-1 inh	TIM10 inh	tim23-1 inh	PfHsp90 yeast 2	tim10-1 conf
COc1cc(N=c2ssnc2Cl)cc(OC)c1OC	n	n	n	n	n	x
CCN(CC)CCCCNc1ncc2cc(-c3cc(OC)cc(OC)c3)c(NC(=O)NC(C)(C)C)nc2n1	n	n	n	n	n	x
O=C(Nc1ccccn1)C1CCN(c2ncnc3c2nc2n3CCCCC2)CC1	n	n	n	n	n	x
O=S(=O)(c1cccc(-c2cn3ccccc3n2)c1)N1CCCCC1	n	n	n	n	n	x
COc1ccc2cc(C3CC(c4ccco4)=NN3S(=O)(=O)c3ccccc3)c(Cl)nc2c1 (stereo not given)	n	46.7	n	n	n	n
CN(Cc1ccccc1)C(=O)c1cccc(NC(=O)Cc2cccc(NC(=O)C3CCN(C(=O)C4CCC4)CC3)c2)c1	n	x	x	x	n	x
Cc1c(C)c2ccc(OCC(=O)Nc3ccccc3C(N)=O)cc2oc1=O	n	n	n	n	n	x
CCC(=O)N1CCc2cc(S(=O)(=O)NCCC(=O)N3CCN(c4cccc(C)c4)C(C)C3)ccc21 (stereo not given)	n	n	n	n	n	x
O=C(CSc1ncnc2sc3c(c12)CCCCC3)NCc1ccco1	n	47	n	n	n	34
CCOc1ccc(N(C)S(=O)(=O)c2ccc(C)c(C(=O)N3CCN(Cc4ccc5c(c4)OCO5)CC3)c2)cc1	n	n	n	n	x	x
CCN(CC)C(=O)c1c2c(nc3ccccc13)-c1ccccc1CC2	n	41.6	n	n	n	n
CC(C)Cn1c(N)c(C(=O)COC(=O)/C=C/c2ccccc2)c(=O)n(C)c1=O	n	42.2	n	n	n	n
COc1ccc(CC(=O)O/N=C(\N)Cc2ccc(OC)cc2)cc1	n	n	n	n	n	x
Cc1ccc(N=c2c([N+](=O)[O-])nn(-c3ccccc3)n2O)c(C)c1	n	46.8	n	n	n	41.5
O=C(N/N=C/c1ccccn1)c1ccc(Br)cc1	n	n	n	n	n	x
Cc1cc(C)n(S(=O)(=O)c2ccc(C(C)(C)C)cc2)n1	n	43.4	n	n	x	37.9
CCC1(CC)C(C#N)C(=O)NC(=O)C1C#N (stereo not given)	n	x	x	x	n	x
CC(C)C[C@H](NC(=O)OC(C)(C)C)c1nnc(SCC(=O)Nc2ccc(Br)cc2)o1	n	n	n	n	n	x
CCCC(=O)Nc1cc(-c2nnc(OC)c3ccccc23)ccc1N1CCCCC1	x	49	n	n	x	n
CCN(CC(=O)Nc1ccccc1C(F)(F)F)C(=O)c1ccccc1OCc1ccc(F)cc1	n	x	x	x	n	x
CCOC(=O)c1ccc(N(CCC2CO2)S(=O)(=O)c2ccc(C)cc2)cc1 (stereo not given)	n	x	x	x	n	x
CC(=O)c1sc(NC(=O)c2ccccc2)nc1-c1ccccc1	n	n	n	n	n	x
Nc1nc(N)c(Br)c(Nc2ccc(Cl)c(Cl)c2)n1	n	x	x	x	x	x
Cc1c(C(=O)N2CCN(Cc3ccc4c(c3)OCO4)CC2)sc2ncnc(N3CCN(c4ccccc4)CC3)c12	n	47.9	n	n	n	n
Cc1ccc(N=C2C(=O)Nc3ccc(Br)cc32)cc1	n	48	n	n	n	n
SMILES	B2AR ag	tim10-1 inh	TIM10 inh	tim23-1 inh	PfHsp90 yeast 2	tim10-1 conf
COc1ccc(C)cc1NC(=O)NCCC1=CCCCC1	n	43	n	n	x	31
O=C(Nc1nc2ccc(F)cc2s1)c1cccs1	n	41.4	n	n	n	31.9
CCOc1cc(/C=C2\N=C(SC)SC2=O)cc([N+](=O)[O-])c1OC(C)=O	n	41.8	n	n	n	n
COc1ccccc1-n1cc(-c2ccccc2)c2c(=S)nc[nH]c21	n	48	n	n	n	n
CCOC(=O)c1sc(NC(=S)NC(=O)C2CCCC2)cc1C	n	n	n	n	n	x
COc1cc2c(cc1NC(=O)CSc1ccccc1)oc1ccccc12	n	n	n	n	n	x
O=c1c2ccccc2nc(SCc2cn3ccsc3n2)n1-c1ccc(F)cc1	n	43	n	n	n	n
S=c1ncc2[nH]c(=S)[nH]c2[nH]1	n	x	x	x	x	x
O=C(N=C1SC2CS(=O)(=O)CC2N1Cc1ccccc1Cl)C1CC1 (stereo not given)	n	n	n	n	n	x
Cc1ccc(-c2cc(C(=O)Nc3ccccc3C)c3ccccc3n2)o1	n	49	n	n	x	n
CCc1ccc(OCC(=O)NNC(=O)c2ccc(NC(=O)C3CC3)cc2)cc1	n	n	n	n	n	x
C[C@@H]1C(=O)N(c2ccccc2)[C@@H]1c1ccncc1	n	n	n	n	n	x
N/C(Cc1ccc([N+](=O)[O-])cc1)=N\OC(=O)COc1ccccc1Cl	n	n	n	n	n	x
CCc1cc(-c2n[nH]c(=S)n2-c2cccc(C)c2)cs1	n	43	n	n	n	30
CCOc1ccc(N(Cc2cc3ccc(C)cc3[nH]c2=O)S(=O)(=O)c2ccccc2)cc1	n	42.2	n	n	n	n
Cn1cc(Cl)c(C(=O)Nc2nc3ccccc3s2)n1	n	43.7	n	n	n	n
Cc1ccc(C)c(S(=O)(=O)ON2C(=O)c3ccccc3C2=O)c1	n	70	n	n	n	52
CC1CN(C(=O)Nc2ccc3snnc3c2)c2ccccc21 (stereo not given)	n	47.5	n	n	n	n
CCN(C(=O)CSc1nnc(-c2ccc(OC)cc2)n1C(C)C)C1CCS(=O)(=O)C1 (stereo not given)	n	n	n	n	n	x
COc1ccc(S(=O)(=O)N2CN(Cc3ccco3)c3nc4ccccc4nc32)cc1	n	47	n	n	n	n
CN(Cc1ccccc1)C(=O)COc1cccnc1[N+](=O)[O-]	n	n	n	n	n	x
COc1cc2c(cc1OC)C(C)N(C(=O)c1cc3c(C)cc(C)cc3[nH]1)CC2 (stereo not given)	n	41.0	n	n	n	n
O=c1c2c(-c3cccs3)csc2ncn1/N=C/c1ccc(OC(F)F)cc1	n	47	n	n	n	39
Fc1ccc(C2=Nn3c(nnc3-c3n[nH]c4c3CCC4)SC2)cc1	n	n	n	n	n	x
Cc1cccc(NC(=O)c2ccc(S(=O)(=O)N3CCCCC3C)cc2)n1 (stereo not given)	n	41.1	n	n	n	n
O=C(O)c1ccc2c(c1)C(=O)N(c1cc([N+](=O)[O-])ccn1)C2=O	n	n	n	n	n	x
